The entries come from a sample that favours hits as a whole.
GALK inhibitor = inhibitors of human galactokinase; Purified GALK, Kinase-Glo residual ATP luminescence; Potency, µM (titrated, usually from 57.5 µM), without a hit: top-dose activity change, negative = inhibition, actives largely listed as inhibitors; hit rate 0.007% among 270,000; AID 1868; further: potency means the concentration at half of the fitted maximal effect
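Luminescence from leftover ATP (Ultra-Glo luciferase/luciferin) served as read-out after a 1 h room-temperature reaction of 5 nM GALK with 35 uM ATP and 100 uM galactose.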
CtBP-E1A blk = inhibitors of CtBP/E1A interaction; AlphaScreen GST-E1A/His-CtBP binding, 1536-well; stronger effect = lower value; activity change, % (test concentration not listed); hit rate 0.49% among 340,000; AID 651724; in the data active means activity change below about -65%; inconclusive means mostly about -30% to -63%
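GST-E1A and His-tagged CtBP (125 nM each as 5X stock) were preincubated with pin-transferred compound for 2 h at 37 °C in the dark, then glutathione donor and nickel acceptor beads were added for 1 h before AlphaScreen reading.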
Anesthetic bind = binds horse apoferritin like a general anesthetic; P02791; apoferritin/1-aminoanthracene competitive binding, fluorescence; Potency, µM (top dose mostly 77.5 µM), without a hit: at the highest dose activity change, negative = displacement, most hits filed as inhibitors; hit rate 0.074% among 350,000; further: potency means the concentration at half of the fitted maximal effect; nearly all actives have a fitted effect of over 20% in size
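Apoferritin-based anesthetic binding model; compound displacement of fluorescent 1-AMA measured as endpoint fluorescence after 10 minutes at room temperature, scaled to free-ligand and complex controls.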
Eya2 inh = inhibitors of human Eya2 phosphatase activity; recombinant Eya2, OMFP fluorescence dephosphorylation (OMFP is methylfluorescein phosphate); hit rate 0.006% among 330,000; O00167; Potency, µM (titrated, usually from 76.9 µM), for inactives: at the highest dose activity, negative = inhibition, most hits filed as inhibitors; further: potency means the concentration at half of the fitted maximal effect
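Eya2 protein (added as 0.2 uM solution) was preincubated with compound for 10 min at ambient temperature in 50 mM HEPES pH 7.5, 50 mM NaCl, 5 uM MgCl2, 0.05% BSA, 1 mM DTT. OMFP (added at 50 uM) then reacted 10 min; fluorescence read at 485/525 nm.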
Six1-Eya2 blk = blocks human Six1 binding to Eya2 | AlphaScreen GST-Six1/His-Eya2 binding, biochemical; stronger effect = lower value | AID 651725 | Q15475+O00167 | activity change, % (test concentration not listed) | hit rate 0.56% among 360,000; in the data active means activity change below about -65%; inconclusive means mostly about -30% to -63%
Target sequence (O00167 whole entry, looked up): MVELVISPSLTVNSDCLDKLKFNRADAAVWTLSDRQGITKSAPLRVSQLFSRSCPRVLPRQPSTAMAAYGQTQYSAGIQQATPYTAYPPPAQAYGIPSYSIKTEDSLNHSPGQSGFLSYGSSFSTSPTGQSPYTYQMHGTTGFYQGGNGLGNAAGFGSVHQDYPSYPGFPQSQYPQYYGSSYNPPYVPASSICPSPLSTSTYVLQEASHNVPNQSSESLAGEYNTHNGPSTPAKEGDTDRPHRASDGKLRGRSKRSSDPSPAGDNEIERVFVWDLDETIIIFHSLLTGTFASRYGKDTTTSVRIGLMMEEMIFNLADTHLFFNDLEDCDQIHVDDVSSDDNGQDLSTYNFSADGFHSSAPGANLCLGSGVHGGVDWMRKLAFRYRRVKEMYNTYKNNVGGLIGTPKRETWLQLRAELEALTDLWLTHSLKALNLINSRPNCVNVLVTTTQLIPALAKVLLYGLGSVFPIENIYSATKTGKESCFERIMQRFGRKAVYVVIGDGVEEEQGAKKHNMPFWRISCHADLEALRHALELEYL
Target sequence (Q15475 whole entry, looked up): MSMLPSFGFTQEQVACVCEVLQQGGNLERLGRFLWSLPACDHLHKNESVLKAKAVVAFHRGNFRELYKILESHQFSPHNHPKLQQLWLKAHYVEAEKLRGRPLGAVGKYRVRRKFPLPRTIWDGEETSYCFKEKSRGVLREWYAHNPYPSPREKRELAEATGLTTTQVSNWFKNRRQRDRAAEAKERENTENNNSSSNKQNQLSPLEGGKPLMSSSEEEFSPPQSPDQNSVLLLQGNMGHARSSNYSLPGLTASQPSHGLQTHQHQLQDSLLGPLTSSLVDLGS
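Compounds are tested against tagged Six1 and Eya2 proteins bridged by glutathione donor and nickel acceptor beads; after a one-hour incubation at 37 °C without light, AlphaScreen emission is recorded.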
KDM4E inh = blocks human JMJD2E demethylase activity. hit rate 1.6% among 230,000. B2RXH2. JMJD2E catalytic domain, FDH-coupled NADH fluorescence (FDH is formaldehyde dehydrogenase). Potency, µM (titrated, usually from 57.1 µM), for inactives: at the top dose activity change, negative = inhibition, hits mostly inhibitors; active means well fitted inhibition curve with a large enough effect, not every such curve was filed as active; inconclusive means small, poorly fitted or top-dose-only effect, or another doubt; inactive means no such curve, though single readings can be large or run the other way;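 further: potency means the concentration at half of the fitted maximal effect; 0% = wells with enzyme and -100% = buffer wells without enzyme; nearly all actives have a fitted effect of over 50% in size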
Numbers without * were called inactive; ? = inconclusive; / = no result given; ! = a repeat was not active; [ ] = dose if it differs, or a comment. Unless noted, the call rests on the fitted dose curve; in most records, active means well fitted curve in the direction sought with a large enough effect; inconclusive means small, poorly fitted or top-dose-only effect, or another doubt; inactive means no such curve, though single readings can be large; an effect the other way counts as inactive or inconclusive. Unless noted, on the % scale 0 is the no-effect control and ±100 the full control effect.

SMILES	GALK inhibitor	CtBP-E1A blk	Anesthetic bind	Eya2 inh	Six1-Eya2 blk	KDM4E inh
COc1c(O)cc2oc3cc(O)c(CC=C(C)C)c(O)c3c(=O)c2c1CC=C(C)C	/	/	/	/	/	1%
O=C(Oc1c(CN2CCOCC2)cc(Cl)c2cccnc12)c1ccccc1Cl	13%	-91*	-23%	-11%	-93*	?
COC(=O)c1cccc(/C=N/NC(N)=S)c1O	-1%	/	72%	2%	-66*	?
O=C(Nc1nc2ccccc2n1CCN1CCOCC1)c1ccccc1	5%	-4	-10%	-1%	2	/
Cc1ccc(-c2cc(C(=O)O)c3cc(Br)ccc3n2)o1	0%	-8	-6%	15%	?	?
COc1cc(C(=O)NCc2nnc(SCC(=O)Nc3nccs3)o2)cc(OC)c1OC	1%	-78*	-9%	9%	-84*	?
COc1cc(OC)c(C2CC(=O)N3CN(c4ccccc4C)CSC3=C2C#N)cc1OC (stereo not given)	-2%	/	7%	15%	/	22µM*
CSc1nc(C)cc(OCC(=O)N/N=C/c2ccccc2O)n1	1%	-69*	42%	-5%	-68*	25µM*
COc1ccc(C(=O)/C=C/c2ccc(OC)c(CN3CCOCC3)c2)cc1	/	?	6%	-4%	-21	?
CC1(C)OC(c2ccccc2)=C/C(=C\C=N\NC(=O)c2ccncc2)O1	-2%	-9	-8%	-12%	-21	22µM*
Cc1cc(C)n(-c2nc3ccccc3nc2N2CCN(c3cccc(C(F)(F)F)c3)CC2)n1	/	/	-1%	/	/	/
CN(CC(=O)Nc1cccc(F)c1)C(=O)c1ccc(COc2ccccc2)cc1	/	-9	/	-22%	-70*	/
CCN(CC)c1ccc(/C=N/NC(=O)c2c(Cl)cnn2C)c(O)c1	0%	-91*	0%	8%	-90*	-9%
Cn1cccc1/C=C1/SC(=S)N(CC(=O)O)C1=O	-3%	-9	-3%	12%	-18	22µM*
O=C(N/N=C/c1ccccn1)c1cc(C2CC2)[nH]n1	9%	-68*	-6%	4%	?	?
CCSc1nnc(NC(=O)c2ccccn2)s1	2%	-91*	-6%	-24%	-94*	-5%
COc1ccccc1OCc1nc(C#N)c(NCCCn2ccnc2)o1	1%	-4	-6%	-8%	-1	5%
CCCc1nc2ccccc2c(=O)n1/N=C/c1ccccc1O	0%	15	-13%	-2%	?	32µM*
COc1ccc(N2CC(C(=O)Nc3ccc([N+](=O)[O-])cc3Br)CC2=O)cc1 (stereo not given)	8%	-5	3%	-13%	-7	/
CC(C)Oc1ccc(CNC(=O)c2ccc(NC(=O)N3CCSc4ncccc43)cc2)cc1	/	/	-21%	/	/	/
O=[N+]([O-])c1ccc(O)c(/C=N/Nc2ccccn2)c1	1%	-92*	0%	-7%	-90*	?
O=C(Cc1ccccc1)N1CCc2ccccc21	-1%	8	8.9µM*	-26%	7	-6%
O=C(O)c1cc(N2C(=O)C=CC2=O)cc(N2C(=O)C=CC2=O)c1	/	-11	/	/	-74*	/
c1ccc(-c2nc(-c3ccncc3)n[nH]2)nc1	4%	-1	2%	14%	-89*	?
Brc1ccc2c(c1)c1cc(Br)ccc1n2CC1CO1 (stereo not given)	/	/	/	/	/	4%
SMILES	GALK inhibitor	CtBP-E1A blk	Anesthetic bind	Eya2 inh	Six1-Eya2 blk	KDM4E inh
CSc1ncccc1C(=O)N1CCN(S(=O)(=O)c2cc(C)ccc2C)CC1	-2%	3	0%	-7%	-4	/
Cc1cc(=O)[nH]c(N/N=C/c2ccccc2Cl)n1	/	/	-11%	5%	-2	/
COc1ccc2nc(/C=N/NC(=O)[C@H](CCSC)NC(=O)OC(C)(C)C)ccc2c1	-3%	-5	-8%	-4%	-25	?
C/C(=N\NC(=O)C1COc2ccccc2O1)c1ccccn1 (stereo not given)	0%	-86*	-16%	0%	-91*	?
CCOC(=O)C1CCN(C2=C(NS(=O)(=O)c3ccc(Cl)cc3)C(=O)c3ccccc3C2=O)CC1	4%	-81*	-24%	1%	?	-3%
COc1ccc(CCNC(=O)c2cc3c(=O)n4ccccc4nc3n(Cc3ccco3)c2=N)cc1OC	2%	/	-14%	-1%	-9	/
CC(=NNC(=S)N1CCN(C2CCCCCC2)CC1)c1ccccn1	/	0	/	/	-92*	/
CCC(=NCCc1c(C)[nH]c2ccc(OC(F)(F)F)cc12)C1=C(O)CC(c2ccccc2)CC1=O (stereo not given)	2%	-2	-17%	1%	-20	4%
CCCNC(=O)OC[C@H]1O[C@@H](CCO/N=C\[C@@H](NS(=O)(=O)c2ccc(C)cc2)[C@H](C)/C=C\CC(=O)OC)C=C[C@@H]1Oc1ccc(OC)cc1	/	/	-6%[15.3 µM]	/	/	/
C/C=C/C(=O)C[C@H]1CC[C@@H](C)[C@@H](CCO)O1	/	/	/	/	/	-4%
COC1=C(OC)C(=O)c2ccccc2C1=O	/	/	/	?	/	11µM*
CC(=O)OC1C(N2CCCCC2)c2c(ccc(/C=C/C(=O)N3CCCCC3)c2O)OC1(C)C (stereo not given)	-1%	2	0%	-5%	8	7.1µM*
Cc1nc(-n2nc(C)c(Cc3ccccc3Cl)c2C)sc1C(=O)N1CCCCC1C (stereo not given)	/	/	-10%	/	/	/
COC(=O)C1=CO[C@@H](C)[C@H]2CN3CCc4c([nH]c5ccccc45)[C@@H]3C[C@H]12	/	-9	-8%[29.3 µM]	-20%	-11	13µM*!
NC(=S)NN=C1c2cc(Cl)ccc2-c2c1cc(Cl)cc2[N+](=O)[O-]	/	-17	/	/	-28	/
Cc1conc1NC(c1cccs1)c1ccc2cccnc2c1O (stereo not given)	-1%	/	?	-10%	/	?
COc1cc(/C=N/Nc2ccc(F)cc2F)cc(OC)c1O	1%	-6	-4%	0%	4	7.9µM*
Cc1cccc(C)c1OCc1nnc(SCC(=O)Nc2nccs2)o1	0%	-91*	?	?	-85*	?
CCOC(=O)c1noc2ncnc(Nc3ccc(F)cc3F)c12	/	/	-1%	/	/	/
COC1[C@@H](OC)C[C@H](C)[C@@H](OC)C2=CC(=O)C=C(NC(=O)/C(C)=C/C=C\[C@H](OC)[C@@H](OC(N)=O)/C(C)=C/[C@@H]1C)C2=O (stereo not given in full)	/	/	5%	/	/	/
CCOC(=O)c1c(C)oc2c1c(C=NCc1ccccn1)c(O)c1ccccc12	-4%	-1	?	4%	-75*	4µM*
CN(C)c1ccc2c(c1)C(=NO)c1ccccc1-2	/	1	/	/	-66*	/
CC(=O)N1CCc2c(sc3c2c(=O)n(Cc2ccccc2)c(=O)n3Cc2ccccc2Cl)C1	/	/	-15%	/	/	/
COc1ccc(OC)c(NS(=O)(=O)c2ccc3c(c2)CCCN3C(=O)C2CCC2)c1	/	/	-9%	/	/	/
CCOC(=O)C1=C(C)NC2=C(C(=O)CC(C)(C)C2)C1c1ccc(N(C)C)cc1 (stereo not given)	-1%	-16	-14%	-25%	-12	?

Source: PubChem BioAssay (National Center for Advancing Translational Sciences (NCATS))
